# Source: PubChem BioAssay (National Center for Advancing Translational Sciences (NCATS))
# Hits are enriched below; roughly 7.4% of the tested compounds scored in any of these assays.
# 3T3 cytotox – NIH 3T3 cell cytotoxicity | NIH 3T3 viability, CellTiter-Glo ATP luminescence, 48-72 h | AID 1345082 | 94,000 tested, 4.3% active | Potency, µM (titrated, usually from 96.7 µM), for the others: top-dose activity change, negative = cytotoxicity, usual class: inhibitors; also: % is scaled to controls: 0 for no effect and ±100 for the full control effect; nearly all actives have a fitted effect of over 55% in size
#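 Cells were seeded at 400 per well, treated with pin-transferred compound, and kept 48 or 72 hr at 37 °C before CellTiter-Glo addition and luminescence imaging of cellular ATP.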
# Luciferase inh – inhibitors of firefly (Photinus pyralis) luciferase | P08659 | purified P. pyralis luciferase, luminescence, biochemical | Potency, µM (top dose mostly 115 µM), actives largely listed as inhibitors | 76,000 tested, 2.5% active | AID 1347043; also: % is scaled to controls: 0 for no effect and ±100 for the full control effect; nearly all actives have a fitted effect of over 65% in size
#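 Purified 10nM P. pyralis luciferase with 10uM D-luciferin and 10uM ATP in 50mM Tris acetate pH 7.5, 10mM Mg acetate, 0.01% Tween-20, 0.05% BSA. qHTS titration; luminescence read by CCD imager.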
# SNCA expr inhib – SNCA gene expression inhibition; 140,000 tested, 0.17% active; HEK-293 SNCA-luciferase knock-in, luminescence, 24 h; Potency, µM (top dose mostly 57.2 µM), for inactives: at the highest dose activity change, negative = inhibition, hits mostly inhibitors;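 also: plate controls were DMSO cells for no effect and cell-free wells for full effect; nearly all actives have a fitted effect of over 45% in size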
# HEK cytotox – kills HEK 293 cells | HEK 293 viability, ATP luminescence (CellTiter-Glo), 48-72 h | Potency, µM (titrated, usually from 115 µM), inactives show at the top dose activity change, negative = cytotoxicity, actives largely listed as inhibitors | 94,000 tested, 6.6% active | AID 1345083; also: % is scaled to controls: 0 for no effect and ±100 for the full control effect; nearly all actives have a fitted effect of over 60% in size
#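 Cells seeded first (HEK 293, 250 cells/well), then compound added by pintool. Incubation ran 48 or 72 hr at 37 degree Celsius. CellTiter-Glo was added and luminescence imaged after 10 min at room temperature.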
# HEK293 viab – cell viability loss counter-screen. HEK-293-SNCA-luc viability, GF-AFC fluorescence, 24 h. Potency, µM (top dose mostly 57.1 µM), inactives show top-dose activity change, negative = cytotoxicity, most hits filed as cytotoxic. 150,000 tested, 0.12% active;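 also: 0% = DMSO-treated cells and -100% = medium-only wells without cells; nearly all actives have a fitted effect of over 30% in size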
#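 Cytotoxicity counterscreen: after 24 h compound treatment of genome-edited SNCA-luciferase HEK-293 cells, live-cell protease substrate GF-AFC read by fluorescence after 30 min; activity scaled between DMSO (0%) and medium-only (-100%), curves Hill-fitted.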
# hNpr1 antagonist – blocks ANP-stimulated signaling of human Npr1 receptor; P16066; HEK293 hNpr1 GloSensor cGMP, ANP-stimulated luminescence; Potency, µM (series often up to 46.3 µM), without a hit: top-dose activity change, negative = inhibition, actives largely listed as inhibitors; 76,000 tested, 1.6% active; calls by dose curve; also: % is scaled to controls: 0 for no effect and ±100 for the full control effect; nearly all actives have a fitted effect of over 60% in size
#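 Compound pre-incubated 30 min at room temperature on GloSensor-loaded HEK293 cells stably carrying hNpr1 and the pGS-40F cGMP biosensor. Stimulation uses hNppA at 0.1 nM final; luminescence is taken at baseline and 20 min post-agonist.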
# Npr1 antag conf – confirmation of human Npr1 natriuretic peptide receptor antagonists. AID 1347044. HEK293 hNpr1 cGMP GloSensor luminescence, ANP-stimulated. shares compounds with hNpr1 antagonist. 1,400 tested, 76% active. Potency, µM (top dose mostly 57.6 µM), inactives show top-dose activity change, negative = inhibition, hits mostly inhibitors; calls by dose curve; also: nearly all actives have a fitted effect of over 70% in size
# NPR2 antag – selectivity test of Npr1 antagonists against human Npr2 | 1,400 tested, 67% active | HEK293 hNpr2 GloSensor cGMP luminescence, CNP-stimulated | Potency, µM (doses to about 57.6 µM), without a hit: at the highest dose activity change, negative = inhibition, most hits filed as inhibitors | shares compounds with hNpr1 antagonist; calls by dose curve; also: nearly all actives have a fitted effect of over 70% in size
# Target sequence (P20594 whole entry, looked up): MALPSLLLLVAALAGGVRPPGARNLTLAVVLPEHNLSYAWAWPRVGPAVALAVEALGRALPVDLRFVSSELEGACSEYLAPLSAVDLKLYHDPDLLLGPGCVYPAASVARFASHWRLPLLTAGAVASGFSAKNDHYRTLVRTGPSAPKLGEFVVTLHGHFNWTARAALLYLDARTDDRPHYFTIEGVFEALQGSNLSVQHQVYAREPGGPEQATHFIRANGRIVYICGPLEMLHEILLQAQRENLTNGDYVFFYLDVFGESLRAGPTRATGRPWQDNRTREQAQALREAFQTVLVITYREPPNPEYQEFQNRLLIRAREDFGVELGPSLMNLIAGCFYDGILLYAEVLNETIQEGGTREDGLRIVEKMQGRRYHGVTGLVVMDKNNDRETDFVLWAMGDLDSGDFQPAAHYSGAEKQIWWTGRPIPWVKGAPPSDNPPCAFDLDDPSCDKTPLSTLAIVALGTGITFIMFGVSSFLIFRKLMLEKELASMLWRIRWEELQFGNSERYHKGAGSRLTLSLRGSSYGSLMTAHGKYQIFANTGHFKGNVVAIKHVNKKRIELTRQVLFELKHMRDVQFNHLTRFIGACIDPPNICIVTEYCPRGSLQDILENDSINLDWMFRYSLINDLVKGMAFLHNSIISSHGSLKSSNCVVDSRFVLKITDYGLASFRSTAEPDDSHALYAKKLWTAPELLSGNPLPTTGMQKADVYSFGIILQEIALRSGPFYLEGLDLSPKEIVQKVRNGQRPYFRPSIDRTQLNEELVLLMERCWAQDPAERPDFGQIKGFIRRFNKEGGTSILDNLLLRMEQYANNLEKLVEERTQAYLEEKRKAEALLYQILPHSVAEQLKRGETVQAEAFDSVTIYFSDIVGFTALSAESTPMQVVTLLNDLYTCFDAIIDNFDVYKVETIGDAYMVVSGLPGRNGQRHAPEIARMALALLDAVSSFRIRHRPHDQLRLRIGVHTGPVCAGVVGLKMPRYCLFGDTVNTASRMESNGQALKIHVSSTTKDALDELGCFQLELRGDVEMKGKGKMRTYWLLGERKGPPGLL
# FLuc inh counter – inhibits firefly luciferase, false Npr1 antagonist flag. shares compounds with hNpr1 antagonist. purified FLuc enzyme, luminescence, Km substrate. 1,400 tested, 0.7% active. AID 1347047. Potency, µM (series often up to 57.6 µM), for the others: at the top dose activity change, negative = inhibition, most hits filed as inhibitors; also: 0% is about no effect
# GloSensor cGMP – counter-screen for Npr1 antagonists: GloSensor control cell line; shares compounds with hNpr1 antagonist; Potency, µM (highest dose often 57.6 µM), without a hit: at the highest dose activity change, negative = inhibition, actives largely listed as inhibitors; 1,400 tested, 69% active; HEK293 GloSensor cGMP, SNP-stimulated, luminescence; calls by dose curve; also: % is scaled to controls: 0 for no effect and ±100 for the full control effect; nearly all actives have a fitted effect of over 70% in size
# An asterisk follows results filed as active; i = inactive; ? = inconclusive; / = no result shown; [ ] = dose if it differs, or a comment. Unless noted, calls follow the shape of the dose curve; as a rule, active = well fitted curve in the direction sought with a large enough effect; inconclusive = small, poorly fitted or top-dose-only effect, or another doubt; inactive = no such curve, though single readings can be large; an effect the other way counts as inactive or inconclusive. Potency is read from the fitted curve at half-maximal effect.
SMILES,3T3 cytotox,Luciferase inh,SNCA expr inhib,HEK cytotox,HEK293 viab,hNpr1 antagonist,Npr1 antag conf,NPR2 antag,FLuc inh counter,GloSensor cGMP
COCCCNC(=O)c1nc2nc(-c3ccccc3)c(Cl)cc2n1C,?,i,-5.3%[87.6 µM],?,-1.7%[87.6 µM],-5.7%[70.6 µM],/,/,/,/
COc1ccc(C2(C(=O)N3CCC(Cc4nc(-c5ccccc5)no4)CC3)CC2)cc1,?,i,?,?,-20.6%,7.94µM*,7.69µM*,9.68µM*,-0.1%,9.68µM*
c1csc(-c2ccnc(N[C@H]3CO[C@H]4[C@@H]3OC[C@@H]4NCC3CCCCC3)n2)c1,31.6µM*,i,?,?,?,7.94µM*,11.1µM*,17.7µM*,1.0%[86.2 µM],9.94µM*
COc1cccc(-c2noc(CC3CCN(C(=O)c4ccccc4C)CC3)n2)c1,?,i,4.1%,?,-12.5%,12.6µM*,12.2µM*,17.2µM*,-4.8%,12.2µM*
COC(=O)c1cccc(C(=O)N2CCC(Cc3nc(-c4ccc(F)cc4)no3)CC2)c1,?,i,?,?,-3.4%,7.08µM*,6.11µM*,6.85µM*,-2.2%,5.44µM*
CC1=C[C@@H](CNC(=O)CC2(CC(=O)O)CCCC2)[C@H](C(C)C)C[C@H]1Cc1nc2ccc(F)cc2[nH]1,-16.8%,i,7.8%,-15.0%,-15.8%,-14.2%,/,/,/,/
C[C@]1(CO)[C@H]2Cc3sc(NC(=O)c4ccc(F)cc4)nc3[C@@H](CC(=O)O)[C@]2(C)CC[C@H]1O,-1.4%,i,-10.2%,2.6%,4.6%,1.5%,/,/,/,/
CN(C)Cc1nnc(C2CC(NC(=O)c3conc3-c3ccccc3)C2)n1C (stereo not given),i,i,-8.8%,i,2.3%,1.4%,/,/,/,/
COc1ccc(C(=O)N2CCC(Cc3nc(-c4ccc(F)cc4)no3)CC2)c(C)c1,?,i,-25.9%,?,-10.8%,1.41µM*,1.53µM*,2.17µM*,0.0%,1.72µM*
Cn1cnc(S(=O)(=O)N2CCC(Oc3ccc(-c4noc(C5CC5)n4)cc3)C2)c1 (stereo not given),-3.2%,i,-2.9%,?,2.0%,-20.5%,/,/,/,/
COc1ccc(-c2noc(CC3CCN(C(=O)c4cc(Cl)ccc4F)CC3)n2)cc1,?,i,-12.6%,39.8µM*,-0.9%,7.08µM*,9.68µM*,10.9µM*,0.4%,9.68µM*
CCOc1ccccc1CN1CCC2(CCN([S+](=O)([O-])c3cccs3)CC2)Oc2ccccc21,?,i,-8.3%,-26.2%,-27.8%,-0.4%,/,/,/,/
O=C(c1ccsc1)N1CCC(N2C(=O)C(O)C23CCCCC3)CC1 (stereo not given),i,i,-8.4%,1.8%,6.1%,-1.9%,/,/,/,/
CSCC(=O)N[C@H]1CCN2C(=O)c3cc(-c4ccccc4F)ccc3NC(=O)[C@H]12,-44.8%[174 µM],i,14.9%[87.6 µM],?,-2.6%[87.6 µM],-20.8%[70.6 µM],/,/,/,/
COCc1nc(-c2ccc(OC3CN(C(=O)NCc4ccc(OC)cc4)C3)cc2)no1,?,i,9.3%,-31.6%,3.8%,?,24.3µM*,?,-2.0%,19.3µM*
CN(C)c1cccc(C(=O)N2CCN(C(=O)c3nnn4c3COC(c3ccc(Cl)cc3)C4)CC2)c1 (stereo not given),?,i,?,?,?,12.6µM*,24.3µM*,24.3µM*,-29.4%,24.3µM*
c1ccc2ncc(CNC[C@H]3COCc4nc5ccccc5n43)cc2c1,?,i,-5.4%[87.6 µM],?,-5.1%[87.6 µM],20µM*,31.4µM*,31.4µM*,0.7%[86.2 µM],28µM*
O=C(c1nnn2c1COC(c1ccc(Cl)cc1)C2)N1CCN(C(=O)c2c(F)cccc2F)CC1 (stereo not given),?,i,-14.3%,?,-12.6%,?,?,?,-0.1%,?
O=C(NCc1ccccc1Cl)c1cc2n(n1)CC(c1ccc(Cl)cc1)OC2 (stereo not given),?,i,-21.3%,?,-0.8%,?,?,?,-1.6%,?
O=C1NC(=NC2CCCC2)C2(CCCN(Cc3cccnc3)C2)N1c1cc(F)cc(F)c1 (stereo not given),25.1µM*,/,-3.8%,2.2%,0.0%,/,-16.1%,-0.1%,2.6%,-7.7%
CCn1cc(-c2cc3c(cn2)CN(CCc2ccccc2)CCN3)cn1,?,i,20.2%[87.6 µM],?,-11.7%[87.6 µM],-2.1%[70.6 µM],/,/,/,/
COCC(NC(=O)c1ccc2nc(C3CCCCC3)oc2c1)c1ccnn1C (stereo not given),-23.7%,i,24.7%,?,-16.8%,?,-29.3%,?,4.8%,-8.6%
CC(C)c1ccc(NC(=O)c2cc3n(n2)CC(c2ccc(Cl)cc2)OC3)cc1 (stereo not given),-19.6%,i,-27.2%,?,1.6%,10µM*,13.7µM*,?,-15.2%,10.9µM*
O=C(Nc1ccccc1)c1cc2n(n1)CC(c1ccc(Cl)cc1)OC2 (stereo not given),-26.3%,i,-15.7%,?,-5.0%,12.6µM*,?,?,-1.4%,?
FC(F)(F)c1ccc(CN2CCC3(CC2)CC(c2cccnc2)=NO3)cc1,?,i,?,?,-3.9%,2.51µM*,6.85µM*,10.9µM*,2.2%,6.11µM*
COc1ccccc1-c1nnc2ccc(C(=O)NCc3cccc(C(F)(F)F)c3)cn12,?,/,?,?,-3.0%,/,/,/,/,/
CCC[C@H]1CN(C(=O)c2ccccc2Cc2ccc(C)cc2)C[C@@H]1N,89.1µM*,i,10.8%,?,-2.4%,-29.5%,?,?,-1.3%,-20.6%
COc1ccc(CN2CCn3c(nn(-c4ccc([N+](=O)[O-])cc4)c3=O)C2)cc1,?,i,-2.6%,?,-4.8%,11.2µM*,21.7µM*,21.7µM*,-6.5%[86.2 µM],21.7µM*
COCCn1c(=O)c(C(=O)NCc2cccc(F)c2)nc2cccnc21,-2.6%,/,-3.2%,-5.3%,5.7%,/,/,/,/,/
